# High-throughput results as filed in PubChem BioAssay.
# A selection: hits, their analogues and other compounds. The true share with any hit is near 7.4%.
# TSHR agonist = qHTS Assay for Agonists of the Thyroid Stimulating Hormone Receptor; Thyrotropin receptor (Homo sapiens), P16473; HEK293-CNG-TSHR cells (CNG channel as cAMP sensor), membrane potential dye, cAMP; Potency, µM (top dose mostly 57.1 µM), hits mostly activators; 73,000 compounds, 0.48% hits; active = well fitted activation curve with a large enough effect in the main read-out, with a control signal flat, not every such curve was filed as active; inconclusive = small, poorly fitted or top-dose-only effect, or a change in a side signal; inactive = no such curve, though single readings can be large or run the other way; reference of the percent scale not stated here;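 note: the control signal comes from parental cells without the receptor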
#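 HEK 293 cells stably expressing TSHR and a cAMP-gated CNG channel; parental CNG-only cells as counterscreen. Cells preloaded 60 min with membrane potential dye plus 100 uM RO 20-1724, then compound 30 min; fluorescence read at 590 nm.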
# HEK293 cAMP cs = qHTS Assay for Agonists of the Thyroid Stimulating Hormone Receptor: Activators of Intracellular cAMP Concentrations in Parental HEK 293; Potency, µM (top dose mostly 57.1 µM), usual class: activators; 73,000 compounds, 2.5% hits; parental HEK293 CNG cAMP sensor, membrane potential fluorescence; note: nearly all actives have a fitted effect of over 55% in size
#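 Parental HEK 293 cells stably expressing a modified CNG channel (no TSHR) report cAMP rise as membrane depolarization. Membrane potential dye with 100 uM RO 20-1724 was loaded for 60 min at room temperature, then compound added for 30 min; fluorescence read at 590 nm.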
# Tau fil binding = qHTS Assay for Tau Filament Binding; Potency, µM (doses to about 57.1 µM); recombinant tau filaments, thioflavin S fluorescence, 15 h; filaments grown with octadecylsulfate alongside compound; 71,000 compounds, 2% hits; AID 596, 2007;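 note: actives lower thioflavin S fluorescence by blocking filaments or displacing dye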
# Target sequence (P10636 whole entry, looked up): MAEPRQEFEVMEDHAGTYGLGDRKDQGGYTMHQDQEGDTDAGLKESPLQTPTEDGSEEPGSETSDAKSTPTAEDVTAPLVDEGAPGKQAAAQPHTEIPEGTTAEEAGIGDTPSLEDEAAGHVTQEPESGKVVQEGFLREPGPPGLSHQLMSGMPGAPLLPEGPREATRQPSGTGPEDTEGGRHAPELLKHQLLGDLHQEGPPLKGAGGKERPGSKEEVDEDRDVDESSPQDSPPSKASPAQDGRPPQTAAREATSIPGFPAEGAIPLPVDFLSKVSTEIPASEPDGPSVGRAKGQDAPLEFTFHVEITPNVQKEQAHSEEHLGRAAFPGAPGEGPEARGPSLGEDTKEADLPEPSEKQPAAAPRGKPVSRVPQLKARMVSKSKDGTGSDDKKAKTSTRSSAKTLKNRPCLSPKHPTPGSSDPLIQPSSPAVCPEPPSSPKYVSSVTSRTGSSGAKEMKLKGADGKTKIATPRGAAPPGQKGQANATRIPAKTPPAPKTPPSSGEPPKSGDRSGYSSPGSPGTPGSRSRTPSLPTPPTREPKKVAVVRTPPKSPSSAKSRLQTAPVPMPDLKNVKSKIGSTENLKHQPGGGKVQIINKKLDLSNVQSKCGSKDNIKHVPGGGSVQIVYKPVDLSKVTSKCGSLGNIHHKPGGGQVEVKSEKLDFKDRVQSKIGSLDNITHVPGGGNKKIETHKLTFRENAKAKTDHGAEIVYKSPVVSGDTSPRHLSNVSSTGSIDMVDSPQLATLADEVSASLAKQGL
#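 Read-out: ThS fluorescence, 450 nm excitation/510 nm emission; lower signal marks blocked filament formation or displaced dye. Tau at 1 uM with 30 uM ODS, 10 uM ThS, 5 mM DTT, 100 mM NaCl, 10 mM HEPES pH 7.4; 15 h, 37 C.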
# ERK AVP block = qHTS Assay for Inhibitors of the ERK Signaling Pathway using a Homogeneous Screening Assay | HEK293-V1b, vasopressin-stimulated pERK AlphaScreen | Potency, µM (top dose mostly 57.5 µM), hits mostly inhibitors | 72,000 compounds, 0.99% hits; note: nearly all actives have a fitted effect of over 55% in size
#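 qHTS, compounds titrated on V1b-expressing HEK293 cells. Preincubation 30 min at 37C, vasopressin 25 nM for 5 min, lysis 10 min, bead incubation 5 hr at room temperature.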
# CRE Fsk mod = Cell signaling CRE-BLA (Fsk stim). CHO CRE-bla reporter (cAMP response element driving beta-lactamase), forskolin EC10, beta-lactamase ratio. Potency, µM (titrated, usually from 38.2 µM), actives largely listed as activators. 71,000 compounds, 2.5% hits; active = well fitted activation curve with a large enough effect in the signal ratio, with a control signal flat, not every such curve was filed as active; inconclusive = small, poorly fitted or top-dose-only effect, or effect the other way, or a change in a side signal; the % refers to the signal ratio
#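 Cells were plated overnight at 37 °C, exposed to compound titrations plus EC10 NKH 477 for 3 h, then given CCF4 dye for 2 h at room temperature. Blue/green (460/530 nm) ratio was converted to %Activity and AC50 values calculated.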
# tau ThS displ = Tau ThS binding assay; shares compounds with Tau fil binding; recombinant tau filaments, Thioflavin S fluorescence displacement; Potency, µM; 60 compounds, 40% hits; calls by dose curve
# aSyn ThS displ = Alpha-synuclein ThS binding assay. shares compounds with Tau fil binding. recombinant alpha-synuclein fibrils, ThS fluorescence displacement. Potency, µM. 60 compounds, 40% hits; calls by dose curve
# Abeta ThS displ = Beta amyloid ThS binding assay | shares compounds with Tau fil binding | Abeta1-42 fibrillization, thioflavin S fluorescence, overnight 37 C | Potency, µM | 60 compounds, 50% hits; calls by dose curve
# CHO tox 24h = Cell Viability - CRE-beta lactamase CHO cell - 24 hr assay; shares compounds with CRE Fsk mod; CRE-bla CHO viability, ATP luminescence, 24 h; activity, negative = viability loss, % at 46.1 µM; 120 tested, under 10 active; AID 905, 2007
# CHO tox 40h = Cell Viability - CRE-beta lactamase CHO cell - 40 hr assay; CRE-bla CHO viability, ATP luminescence, 40 h; shares compounds with CRE Fsk mod; 120 tested, under 10 active; Potency, µM, most hits filed as inhibitors
# CREB luc CRC = Confirmation Concentration-Response Assay for Cell signaling CRE-BLA (Fsk stim) - HEK293 CREB Luciferase; shares compounds with CRE Fsk mod; HEK293 CRE-luc2P, NKH477 EC10 potentiation, luminescence, 4 h; Potency, µM (doses to about 38.3 µM), actives largely listed as activators; 120 compounds, 80% hits
# A number is an active result; i = inactive; ? = inconclusive; nt = no result shown; ! = not active in a repeat; [ ] = remark or other dose. Unless noted, calls come from the whole dose curve; as a rule, active = well fitted curve in the direction sought with a large enough effect; inconclusive = small, poorly fitted or top-dose-only effect, or another doubt; inactive = no such curve, though single readings can be large; an effect the other way counts as inactive or inconclusive.
SMILES,TSHR agonist,HEK293 cAMP cs,Tau fil binding,ERK AVP block,CRE Fsk mod,CHO tox 24h,CHO tox 40h,CREB luc CRC,others
CC(=O)c1ccc2c(c1)Nc1ccccc1S2,i[11.4 µM],i,2µM,i,?,nt,nt,nt,tau ThS displ=7.7µM;aSyn ThS displ=6µM;Abeta ThS displ=9µM
O=S(=O)(c1ccccc1)N1CCC[C@@]2(CCN(Cc3ccccc3)C2)C1,?,?,i,i,i,nt,nt,nt,
O=C1[C@H]2[C@H]3[C@H](O)[C@H](O)C/C(=N/OCc4ccccc4)[C@@H]3CC[C@@H]2C(=O)N1c1cccc(Oc2ccccc2)c1,?,?,nt,i[11.5 µM],nt,nt,nt,nt,
CC12C=C(/C=C/c3ccccc3)C(C)(C1)C(c1ccccc1)CC2=O (configuration not stated),i[11.4 µM],i[11.4 µM],nt,i[11.5 µM],nt,nt,nt,nt,
CCCCNc1c(C(=O)OCC)c(C)nc2c1cnn2CC,i,i,i,?,3.2µM!,i,?,0.79µM,
CCCCCCCCCCCCOCC1CO1 (configuration not stated),i,i,i,i,i,nt,nt,nt,
O=C(Cc1ccccc1)Nc1nc2ccc(Cl)cc2c2nc(-c3ccco3)nn12,?,?,i,i,?,i,i,?,
COc1cc(C2=NOC(C(=O)N3CCN(c4ccc(F)cc4)CC3)C2)cc(OC)c1OC (configuration not stated),i,i,i,i,0.63µM,i,i,4µM,
O=C(O)c1cc(NS(=O)(=O)c2ccc3ccccc3c2)ccc1O,i,i,nt,nt,nt,nt,nt,nt,
COc1ccc(C2c3c(oc4ccccc4c3=O)C(=O)N2CCN2CCOCC2)cc1OC (configuration not stated),i,i,i,i,i,i,i,14µM,
COc1nc(Nc2nc3ccccc3c(=O)[nH]2)nc2ccc(C)cc12,i[11.4 µM],i[11.4 µM],i[11.4 µM],i,1.6µM,?,4µM,?,
COc1ccc(OC)c(NC(=O)c2cn(C)c(=O)c3cc(OC)c(OC)cc23)c1,i,i,i,i,0.79µM,i,i,4µM,
Cc1nn(-c2ccc(Cl)cc2)c2sc(C(=O)N3CCN(c4ccccn4)CC3)cc12,?,i,i,i,i,i,i,1.4µM,
CC(C)[C@@H](CC(=O)N[C@@H]1CCNC[C@H]1C(=O)N[C@H](CC(=O)N[C@@H](CCC(=O)O)CC(=O)O)Cc1c[nH]c2ccccc12)NC(=O)C[C@H](Cc1c[nH]c2ccccc12)NC(=O)[C@@H]1CNCC[C@H]1N,?,?,i,nt,i,nt,nt,nt,
COc1ccc(-c2nc(-c3cccc(C)c3)no2)cc1OC,nt,i,i,i,?,nt,nt,nt,
CC1=C(C)CC(c2ccccc2)C(C(=O)c2ccccc2O)C1 (configuration not stated),i[11.4 µM],i[11.4 µM],nt,i[11.5 µM],nt,nt,nt,nt,
Cc1ccc(N)cc1O,?,i,i,i,i,nt,nt,nt,
Cn1nc(-c2ccc(N3CCCCC3)c(NC(=O)c3ccco3)c2)c2ccccc2c1=O,?,?,i,i,1.6µM,i,?,0.63µM,
CCc1nc(SCC(=O)N2CCN(c3ccccc3)CC2)c2c(=O)n(C)c(=O)n(C)c2n1,i,i,i,nt,i,nt,nt,nt,
CCCc1nc2oc3c(NCc4ccccn4)ncnc3c2c2c1COC(C)(C)C2,nt,i,i,i,0.79µM,i,i,0.4µM,
C[C@@H]1/C=C\CC(=O)OC[C@H](C)C(=O)N2CCC[C@@H]2C(=O)OC1,i[11.4 µM],i[11.4 µM],nt,i[11.5 µM],nt,nt,nt,nt,
CSc1nc2ccc(Nc3nc(N4CCOCC4)nc(N4CCOCC4)n3)cc2s1,i[11.4 µM],i[11.4 µM],i[11.4 µM],?,3.2µM,i,?,0.63µM,
O=c1c(O)c(-c2ccc(O)c(O)c2)oc2cc(O)ccc12,i,i,?,13µM!,?,i,i,?,
CN1CCN(c2ncncc2-c2cccnc2)CC1,?,?,i,i,i,nt,nt,nt,
Cc1oc(/N=C/c2c(O)ccc3ccccc23)c(C#N)c1C,?,?,2.5µM,i,i,nt,nt,nt,
SMILES,TSHR agonist,HEK293 cAMP cs,Tau fil binding,ERK AVP block,CRE Fsk mod,CHO tox 24h,CHO tox 40h,CREB luc CRC,others
Cn1c(/C(C#N)=C/C2CC=CCC2)nc2ccccc21 (configuration not stated),i,i,i,i,i,i,i,16µM,
COc1cc(C2c3[nH]c4ccccc4c3CC3C(=O)N4C(Cc5c([nH]c6ccccc56)C4c4cc(OC)c(OC)c(OC)c4)C(=O)N32)cc(OC)c1OC (configuration not stated),i[11.4 µM],i[11.4 µM],nt,i[11.5 µM],nt,nt,nt,nt,
COc1nnc(-c2ccc(N3CCOCC3)c(NC(C)=O)c2)c2ccccc12,i,i,i,i,?,nt,nt,nt,
c1ccc(OCc2nc(-c3ccccc3)no2)cc1,i,i,i,i,i,nt,nt,nt,
COC(=O)c1ccc(Oc2ccc3nnc(C)n3n2)cc1,i,i,i,i,i,nt,nt,nt,
C=CCN1C(=O)c2oc3ccccc3c(=O)c2C1c1ccc(O)c(OC)c1 (configuration not stated),nt,nt,nt,nt,nt,i,i,13µM,
O=C(COc1ccccc1O)Nc1ccccc1Cl,nt,i,i,i,?,nt,nt,nt,tau ThS displ=i;aSyn ThS displ=i;Abeta ThS displ=i
COc1cc(-c2cc(=O)c3ccccc3o2)ccc1O,i,i,?,?,2µM,i,?,3.2µM,
CCCN1Cc2cccc(C(=O)Nc3ccc(N4CCN(CC)CC4)cc3)c2C1=O,i,i,i,i,4µM,i,i,7.9µM,
N#CCc1nc2c3c4c(sc3ncn2n1)CCCC4,nt,nt,nt,nt,nt,i,i,5µM,
c1ccc(Nc2c3c(nc4ncnn24)CCC3)cc1,i,i,i,i,?,nt,nt,nt,
